Bioassay records (PubChem)
Vif-A3F inh – qHTS for Inhibitors of Vif-A3F Interactions: qHTS | HeLa A3F-eYFP + Vif (tagged APOBEC3F with the HIV-1 protein that degrades it), YFP fluorescence increase | Potency, µM (highest dose often 46.1 µM), inactives show at the highest dose activity, negative = active | 0.2% of 390,000 active | AID 602313, 2012; also: potency is read from the fitted curve at half-maximal effect; % of control where 0% means no effect; nearly all actives have a fitted effect of over 65% in size
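HeLa cells stably expressing Vif plus C-terminally eYFP-tagged A3F were seeded, incubated overnight at 37 deg C, dosed with compound, incubated overnight again at 37 deg C. Yellow fluorescence (Ex 488/Em 500-530) reported blocked Vif-mediated A3F-eYFP degradation.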
Vif-APOBEC3G blk – qHTS for Inhibitors of Vif-A3G Interactions: qHTS; 0.076% of 410,000 active; DNA dC->dU-editing enzyme APOBEC-3G (Homo sapiens), Q9HC16; HeLa A3G-eYFP + Vif (tagged APOBEC3G with the HIV-1 protein that degrades it), YFP fluorescence, overnight; AID 602310, 2012; Potency, µM (highest dose often 46.1 µM), for the others: top-dose activity, negative = active, actives largely listed as inhibitors; also: potency is read from the fitted curve at half-maximal effect; % is scaled to controls: 0 for no effect and ±100 for the full control effect; nearly all actives have a fitted effect of over 60% in size
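HeLa cells stably expressing Vif and C-terminally eYFP-tagged A3G, seeded overnight at 37 deg C, then exposed to compound by pintool overnight at 37 deg C. Rise in yellow fluorescence (Ex 488/Em 500-530, Acumen) marks blocked Vif-driven A3G degradation.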
Pin1 inhibitor – qHTS Assay to Find Inhibitors of Pin1; Peptidyl-prolyl cis-trans isomerase NIMA-interacting 1 (Homo sapiens), Q13526; Pin1 FP peptide displacement, HiFluor488, 10 min; Potency, µM (series often up to 115 µM), inactives show at the top dose activity, negative = inhibition, usual class: inhibitors; 0.009% of 390,000 active; AID 504891, 2011; active = well fitted inhibition curve with a large enough effect in the polarisation, with a control signal flat, not every such curve was filed as active; inconclusive = small, poorly fitted or top-dose-only effect, or effect the other way, or a change in a side signal; inactive = no such curve, though single readings can be large or run the other way; the % refers to the polarisation; also: potency is read from the fitted curve at half-maximal effect; % is scaled to controls: 0 for no effect and ±100 for the full control effect
Target sequence (Q13526 whole entry, looked up): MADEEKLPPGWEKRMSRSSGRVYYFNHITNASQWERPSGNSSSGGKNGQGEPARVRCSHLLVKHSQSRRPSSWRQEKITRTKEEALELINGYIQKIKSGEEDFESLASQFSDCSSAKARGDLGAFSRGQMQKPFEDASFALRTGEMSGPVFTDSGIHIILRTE
Tb PGK inh – qHTS Assay to Find Inhibitors of Phosphoglycerate Kinase | PGK/GAPDH coupled, Kinase-Glo luminescence, 60 min | Potency, µM (doses to about 57.5 µM), inactives show top-dose activity change, negative = inhibition, hits mostly inhibitors | 0.043% of 380,000 active | AID 602233, 2012; also: potency is read from the fitted curve at half-maximal effect; % is scaled to controls: 0 for no effect and ±100 for the full control effect; nearly all actives have a fitted effect of over 60% in size
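Recombinant glycosomal PGK reaction used 1,3-bisphosphoglycerate generated in-well by GAPDH (100nM final) in 100mM TEA pH 7.6, 5mM MgCl2, 0.01% Tween-20. After 60 minutes at room temperature, ATP was read by Kinase-Glo Plus luminescence end-point.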
LDHA block – qHTS assay for inhibitors of human lactate dehydrogenase; purified LDHA, NADH/diaphorase-resazurin fluorescence; hits give low values; activity change, % (values are at about 110 or 230 µM); AID 1347041, 2019; L-lactate dehydrogenase A chain (Homo sapiens), P00338; 0.15% of 480,000 active; in the data active = activity change below about -30%; inconclusive = mostly about -25% to -30%;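 also: plate controls were DMSO wells for no effect and wells without enzyme for full effect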
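Resorufin fluorescence (ex540/em590), read at 0 and 20 min after diaphorase/resazurin addition, reports the NADH left after a 5 min room-temperature reaction of 2 nM human LDH5 with 0.06 mM NADH and 0.2 mM pyruvate.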
mIDH1 inhibitor – qHTS for Inhibitors of mutant isocitrate dehydrogenase 1 (IDH1): qHTS; Potency, µM (highest dose often 76.6 µM), without a hit: at the highest dose activity change, negative = inhibition, usual class: inhibitors; IDH1-R132H enzyme, NADPH consumption, diaphorase/resazurin fluorescence; Isocitrate dehydrogenase [NADP] cytoplasmic (Homo sapiens), O75874; AID 602179, 2012; 0.093% of 390,000 active; also: potency is read from the fitted curve at half-maximal effect; % is scaled to controls: 0 for no effect and ±100 for the full control effect; nearly all actives have a fitted effect of over 65% in size
Target sequence (O75874 whole entry R132H, stated change not applied): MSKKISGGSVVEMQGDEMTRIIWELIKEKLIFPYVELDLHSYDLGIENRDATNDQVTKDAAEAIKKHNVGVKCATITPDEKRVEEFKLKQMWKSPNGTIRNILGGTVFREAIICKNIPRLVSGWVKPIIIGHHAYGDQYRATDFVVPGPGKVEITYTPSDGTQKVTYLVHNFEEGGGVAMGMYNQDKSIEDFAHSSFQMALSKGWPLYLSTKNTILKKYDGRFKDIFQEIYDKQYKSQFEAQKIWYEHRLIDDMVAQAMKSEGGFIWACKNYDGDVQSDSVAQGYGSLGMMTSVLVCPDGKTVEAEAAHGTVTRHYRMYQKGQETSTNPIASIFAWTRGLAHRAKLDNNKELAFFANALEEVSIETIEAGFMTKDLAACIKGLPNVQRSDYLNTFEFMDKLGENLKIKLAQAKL
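IDH1-R132H (0.5 ug/mL) preincubated 30 min with compound, then NADPH (0.016 mM) and alpha-KG (2 mM) added; 80 min at RT, pH 7.5. Remaining NADPH coupled via diaphorase/resazurin to fluorescence (540/590 nm); concentration-response curves normalized to no-enzyme control.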
An asterisk follows results filed as active; i = inactive; ? = inconclusive; . = no result given; ! = a repeat was not active. Sampled rows, rich in hits. Any-hit rate of the full collection: about 0.49%. Unless noted, calls follow the shape of the dose curve; as a rule, active = well fitted curve in the direction sought with a large enough effect; inconclusive = small, poorly fitted or top-dose-only effect, or another doubt; inactive = no such curve, though single readings can be large; an effect the other way counts as inactive or inconclusive.

SMILES	Vif-A3F inh	Vif-APOBEC3G blk	Pin1 inhibitor	Tb PGK inh	LDHA block	mIDH1 inhibitor
Cc1ccccc1NC(=O)C(C#N)=C1CCC(C(C)(C)C)CC1 (configuration not stated)	.	.	.	.	-2.9	.
O=C(N/N=C/C=C/c1ccco1)c1ccncc1	11.2µM*	2.7%	4.5%	4.3%	3.6	-2.8%
Oc1ccccc1-c1nc(NCc2ccccc2)c2ccccc2n1	22.4µM*	-6.9%	22.7%	8.1%	-3.3	0.0%
COc1ccccc1Nc1ccc2c(O)cc(S(=O)(=O)O)cc2c1	-22.3%	-2.8%	21.3µM*	22.4µM*	28.6	12.6%
Cc1ccc(C)c(Sc2ccc(NC(=O)c3cccc(C)c3C)cc2)c1	.	.	.	.	3.9	.
c1cc2nc(C34CC5CC(CC(C5)C3)C4)[nH]c2cn1	-6.3%	2.0%	-8.6%	-3.0%	-32.6*	-2.9%
Oc1sc(C=Nc2ccccc2)c2ccccc12	25.1µM*	11.2µM*	?	-0.4%	1.9	1.6%
CN1C(=O)c2cccc(NCCCN3C(=O)c4ccccc4C3=O)c2C1=O	25.1µM*	-0.5%	?	-3.5%	-2.3	3.7%
C[C@H](CO)N1C[C@H](C)[C@@H](CN(C)CC2CCCCC2)Oc2c(NS(=O)(=O)c3ccccc3)cccc2C1=O	3.1%	-0.1%	0.1%	1.5%	-2.3	1.0%
CN(CC(=O)NC(=O)NCC(F)(F)F)CC(=O)Nc1ccc(F)cc1	.	.	.	.	-4.7	.
COC(=O)N1CCN(c2ccc(OC)cc2)CC1	-0.5%	0.3%	5.7%	i	4.4	0.0%
COc1cc2c(ccc3cc(OC)c(OC)c(O)c32)cc1O	4.4%	-4.5%	?	11.2µM*	7.7	-1.9%
NC(=O)Nc1cccc([N+](=O)[O-])c1	.	.	.	.	1.3	.
CCN(CC(=O)Nc1ccccc1-c1ccccc1)Cc1nc2ccccc2c(=O)[nH]1	-0.7%	7.08µM*	0.9%	9.0%	0.5	1.9%
CCn1c(CNC(=O)c2ccc3c(c2)OCO3)nnc1SCC(=O)c1ccc(OC)cc1	.	.	.	.	-30.4*	.
CCN(CC)c1ccc2c(-c3ccc(S(=O)(=O)O)cc3S(=O)(=O)[O-])c3ccc(=[N+](CC)CC)cc-3oc2c1	-42.5%	5.5%	?	?	-231.6*	?
COc1ccc(C(C(=O)NC2CCCCC2)N(Cc2cccs2)C(=O)Cc2c[nH]c3ccccc23)cc1OC (configuration not stated)	?	1.3%	-2.4%	-2.8%	-12.3	-1.5%
C=CCNCCOCCOc1ccccc1-c1ccccc1	-12.9%	2.4%	-1.2%	-3.1%	-30.2*	4.5%
O=C(O)c1cccc2cc(-c3ccccc3)oc(=O)c12	-0.1%	0.2%	-7.8%	-3.4%	-0.8	30.6%
CC1(C)CC(=O)C2=C(C1)N(c1cccnc1)C(N)=C(C#N)C2c1cccs1 (configuration not stated)	2.7%	-2.5%	5.6%	3.5%	6.1	3.0%
CSc1nsc(/C=C/Nc2ccc(O)cc2C)c1C#N	10µM*	?	?	-2.1%	14.7	4.3%
NNS(=O)(=O)c1ccc2c(c1)Cc1cc(S(=O)(=O)NN)ccc1-2	12.1%	2.7%	-5.8%	-11.9%	-35.3*	2.8%
O=C(Nc1ccc(I)cc1)C1CCCCC1	.	.	.	.	6.0	.
CCCCN(CCCC)S(=O)(=O)c1ccc(C(=O)Nc2sc3c(c2C(N)=O)CCN(CC)C3)cc1	28.2µM*	?	?	1.4%	4.6	-8.2%
O=C(N/N=C/c1ccc([N+](=O)[O-])o1)c1cc2ccccc2o1	-12.4%	?	2.5%	-27.0%	-69.9*	4.6%
SMILES	Vif-A3F inh	Vif-APOBEC3G blk	Pin1 inhibitor	Tb PGK inh	LDHA block	mIDH1 inhibitor
O=C(N/N=C/C=C\c1ccco1)c1cccs1	?	0.0%	-0.7%	-4.1%	9.3	1.8%
CC(=O)NCc1ccc(-c2nc3ccccc3s2)cc1	-7.2%	1.6%	4.0%	-6.9%	2.7	3.5%
CCN(CC)C(=O)Cn1c(=O)n(-c2ccccc2)c(=O)c2c3c(sc21)CCC3	11.2µM*!	-0.4%	-4.1%	13.9%	1.2	0.7%
O=Cc1sc(Nc2ccccc2)nc1Cl	25.1µM*	?	?	-0.4%	-3.1	0.6%
O=C(NN1C(=O)/C(=C/C=C/c2ccco2)SC1=S)c1ccncc1	-9.0%	-7.4%	?	14.1µM*	14.8	-9.1%
O=[N+]([O-])c1cccc(-c2n[nH]c(=S)n2-c2ccc(Br)cc2)c1	10.1%	0.0%	-3.5%	-3.9%	-31.8*	3.7%
O=C(c1cccs1)N1C[C@@H](n2cc(C3CC3)nn2)[C@H](O)C[C@@H]1c1ccccc1	-10.2%	1.5%	.	-10.6%	-37.0*	-11.9%
O=C(NC(=S)Nc1ccc(N2CCCCC2)c(Cl)c1)c1ccc2c(c1)OCCO2	10µM*	-25.9%	?	4.9%	1.3	4.4%
Fc1ccc(/C=N/Nc2ccc(Cl)cc2)cc1F	.	.	.	.	-4.8	.
CC(Cc1ccccc1)NC(=O)C1CCC(C)(C(=O)O)C1(C)C (configuration not stated)	.	.	.	.	1.6	.
O=C(c1cccs1)N1C[C@@H](O)[C@H](n2cc(C3CC3)nn2)C[C@@H]1c1ccc(Cl)cc1	-3.8%	-3.3%	.	-2.0%	-1.9	4.2%
Cc1cc(NC(=O)CN2CCCCC2)no1	-14.4%	-3.2%	-0.7%	6.4%	-32.1*	-7.9%
CN(C)C(CNC(=O)Cc1c[nH]c2ccccc12)c1ccccc1 (configuration not stated)	.	.	.	.	-4.6	.
O=C(CCS(=O)(=O)c1ccc(Br)cc1)NCc1cccs1	-3.0%	0.8%	-7.4%	?	-10.0	6.9%
COC(=O)Cc1c(C)c2ccc(O)cc2oc1=O	.	.	.	.	-30.5*	.
O=C(NCC1CCCO1)c1cccc2c1C(=O)c1ccc(N3CCC(Cc4ccccc4)CC3)cc1S2(=O)=O (configuration not stated)	25.1µM*	?	?	-8.3%	-15.3	-8.5%
COc1ccc(NC(=O)C(c2ccc(OC)cc2)N(C)C(=O)CC2NC(=O)NC2=O)cc1 (configuration not stated)	8.3%	-0.1%	10.5%	i	7.3	4.9%
O=C1c2[nH]nc(-c3ccccc3O)c2C(c2ccccc2)N1Cc1ccco1 (configuration not stated)	-6.6%	-11.9%	6.2%	-2.9%	-0.8	-0.3%
Cn1cc(/C=C2\SC(=S)N(NC(=O)c3ccccc3)C2=O)c2ccccc21	?	5.5%	?	-9.9%	-1.7	12.3%
CCOc1ccc(NS(=O)(=O)c2cc(-c3cnc(C4CC4)o3)ccc2C)cc1	.	.	.	.	15.7	.
c1ccc2nc(N3CCN(Cc4ccc5c(c4)OCO5)CC3)cnc2c1	3.7%	3.7%	6.1%	-9.9%	-4.0	5.9%
